# Key:
# Assay in all cases: DAPPL (digital affinity profiling via proximity ligation, sequencing); 10 mM Tris-HCl pH 7.5, 50 mM NaCl, 1 mM DTT, 4% glycerol, room temperature, 30 min; GST-TFs on glutathione beads, 16-mer random dsDNA library, 0.1% formaldehyde crosslink after washing; high values mean tight binding
# FLI1 = molecular target: T1, FLI1 (Homo sapiens, UniProt Q01543 1-452); conditions: protein: recombinant; tags: N-terminal GST; dsDNA, one strand shown
# T1 sequence: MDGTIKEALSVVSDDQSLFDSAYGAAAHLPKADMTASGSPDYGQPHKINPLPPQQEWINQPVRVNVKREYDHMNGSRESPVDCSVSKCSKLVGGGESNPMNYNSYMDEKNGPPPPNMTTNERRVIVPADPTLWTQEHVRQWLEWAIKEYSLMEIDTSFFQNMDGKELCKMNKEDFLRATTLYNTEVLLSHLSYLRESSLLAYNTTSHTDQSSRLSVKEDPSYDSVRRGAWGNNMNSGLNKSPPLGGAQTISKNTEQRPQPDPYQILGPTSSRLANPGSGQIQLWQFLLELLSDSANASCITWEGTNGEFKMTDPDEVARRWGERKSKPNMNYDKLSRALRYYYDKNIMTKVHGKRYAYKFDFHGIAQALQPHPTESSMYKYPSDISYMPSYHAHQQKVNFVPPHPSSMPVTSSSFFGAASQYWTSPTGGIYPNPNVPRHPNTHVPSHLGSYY
# Method in brief: (§1)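 Each value of binding signal is a hexamer's read frequency for a factor divided by the same hexamer's frequency in the tag-only sample. Barcoded, bead-captured GST fusions of human transcription factors made in yeast were pooled with that sample and incubated with 200 nmole of a random double-stranded 16-mer DNA library in Tris/NaCl/DTT/glycerol buffer at room temperature for 30 min. Washing, 0.1% formaldehyde crosslinking, proximity ligation, PCR and Illumina NextSeq500 sequencing followed.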
# ELK1 = molecular target: T2, ELK1 (Homo sapiens, UniProt P19419 1-428); conditions: protein: recombinant; tags: N-terminal GST; dsDNA, one strand shown
# T2 sequence: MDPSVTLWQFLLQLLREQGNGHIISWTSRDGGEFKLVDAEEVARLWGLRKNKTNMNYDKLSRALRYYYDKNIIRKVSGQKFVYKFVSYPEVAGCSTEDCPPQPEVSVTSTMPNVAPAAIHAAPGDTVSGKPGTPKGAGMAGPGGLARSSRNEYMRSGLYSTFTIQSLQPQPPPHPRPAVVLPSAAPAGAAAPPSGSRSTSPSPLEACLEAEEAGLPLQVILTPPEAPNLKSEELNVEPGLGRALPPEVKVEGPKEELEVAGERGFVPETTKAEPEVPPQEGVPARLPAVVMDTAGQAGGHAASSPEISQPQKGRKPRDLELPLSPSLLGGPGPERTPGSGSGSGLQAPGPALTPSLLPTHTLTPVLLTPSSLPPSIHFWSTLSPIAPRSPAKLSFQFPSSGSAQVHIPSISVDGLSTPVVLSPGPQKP
# Method in brief: as §1
# GABPA = molecular target: T3, GABPA (Homo sapiens, UniProt Q06546 1-454); conditions: protein: recombinant; tags: N-terminal GST; dsDNA, one strand shown
# T3 sequence: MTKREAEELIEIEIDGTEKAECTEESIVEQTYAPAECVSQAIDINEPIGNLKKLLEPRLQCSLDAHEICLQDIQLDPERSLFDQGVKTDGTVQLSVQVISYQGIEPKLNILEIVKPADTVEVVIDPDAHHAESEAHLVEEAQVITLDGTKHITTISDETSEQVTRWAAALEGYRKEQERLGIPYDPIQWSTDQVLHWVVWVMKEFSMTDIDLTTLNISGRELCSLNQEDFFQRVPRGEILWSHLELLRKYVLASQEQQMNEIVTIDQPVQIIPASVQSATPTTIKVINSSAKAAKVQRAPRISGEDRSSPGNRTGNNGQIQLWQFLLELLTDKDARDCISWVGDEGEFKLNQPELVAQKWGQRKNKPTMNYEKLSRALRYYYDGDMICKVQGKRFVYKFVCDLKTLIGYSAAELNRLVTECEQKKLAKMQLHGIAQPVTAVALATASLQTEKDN
# Method in brief: as §1
# ERG = molecular target: T4, ERG (Homo sapiens, UniProt P11308 1-479); conditions: protein: recombinant; tags: N-terminal GST; dsDNA, one strand shown
# T4 sequence: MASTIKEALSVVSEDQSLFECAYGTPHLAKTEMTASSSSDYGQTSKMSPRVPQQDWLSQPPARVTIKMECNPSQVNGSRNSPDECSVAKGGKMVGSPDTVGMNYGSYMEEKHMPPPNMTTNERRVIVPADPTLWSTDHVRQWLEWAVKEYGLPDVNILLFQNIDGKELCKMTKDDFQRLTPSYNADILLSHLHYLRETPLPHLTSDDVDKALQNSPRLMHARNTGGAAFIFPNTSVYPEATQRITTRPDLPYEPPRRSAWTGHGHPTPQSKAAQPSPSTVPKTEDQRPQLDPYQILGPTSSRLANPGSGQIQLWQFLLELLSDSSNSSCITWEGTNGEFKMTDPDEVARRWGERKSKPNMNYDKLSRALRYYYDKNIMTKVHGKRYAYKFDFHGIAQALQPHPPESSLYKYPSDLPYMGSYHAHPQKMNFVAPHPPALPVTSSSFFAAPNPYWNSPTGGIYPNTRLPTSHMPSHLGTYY
# Method in brief: as §1
# ELF1 = ELF1 (Homo sapiens, UniProt P32519 1-619); conditions: protein: recombinant; tags: N-terminal GST; dsDNA, one strand shown
# Method in brief: as §1
# EHF = molecular target: T5, EHF (Homo sapiens, UniProt Q9NZC4 1-300); conditions: protein: recombinant; tags: N-terminal GST; dsDNA, one strand shown
# T5 sequence: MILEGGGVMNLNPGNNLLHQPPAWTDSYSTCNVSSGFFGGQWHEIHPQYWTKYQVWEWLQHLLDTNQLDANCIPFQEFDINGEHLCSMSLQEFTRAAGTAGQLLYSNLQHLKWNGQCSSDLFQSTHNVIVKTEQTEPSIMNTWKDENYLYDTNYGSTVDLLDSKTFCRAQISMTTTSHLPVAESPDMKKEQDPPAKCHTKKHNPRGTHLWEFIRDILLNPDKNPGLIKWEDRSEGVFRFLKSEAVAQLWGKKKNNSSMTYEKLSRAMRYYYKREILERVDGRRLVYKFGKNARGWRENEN
# Method in brief: as §1
# SPI1 = SPI1 (Homo sapiens, UniProt P17947 1-270); conditions: protein: recombinant; tags: N-terminal GST; dsDNA, one strand shown
# Method in brief: as §1
# SPIB = SPIB (Homo sapiens, UniProt Q01892 1-262); conditions: protein: recombinant; tags: N-terminal GST; dsDNA, one strand shown
# Method in brief: as §1
# ELK3 = molecular target: T6, ELK3 (Homo sapiens, UniProt P41970 1-407); conditions: protein: recombinant; tags: N-terminal GST; dsDNA, one strand shown
# T6 sequence: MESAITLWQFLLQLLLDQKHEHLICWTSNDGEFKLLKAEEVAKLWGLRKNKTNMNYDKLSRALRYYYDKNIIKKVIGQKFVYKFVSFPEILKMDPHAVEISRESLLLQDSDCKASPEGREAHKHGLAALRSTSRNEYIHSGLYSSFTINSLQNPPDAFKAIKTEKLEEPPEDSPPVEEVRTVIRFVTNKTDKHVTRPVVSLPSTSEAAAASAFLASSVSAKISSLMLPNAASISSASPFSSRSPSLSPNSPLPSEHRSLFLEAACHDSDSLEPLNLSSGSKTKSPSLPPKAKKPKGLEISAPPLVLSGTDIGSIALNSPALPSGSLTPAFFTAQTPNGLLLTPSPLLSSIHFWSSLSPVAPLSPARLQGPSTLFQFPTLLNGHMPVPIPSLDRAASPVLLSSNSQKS
# Method in brief: as §1
# FEV = molecular target: T7, FEV (Homo sapiens, UniProt Q99581 1-238); conditions: protein: recombinant; tags: N-terminal GST; dsDNA, one strand shown
# T7 sequence: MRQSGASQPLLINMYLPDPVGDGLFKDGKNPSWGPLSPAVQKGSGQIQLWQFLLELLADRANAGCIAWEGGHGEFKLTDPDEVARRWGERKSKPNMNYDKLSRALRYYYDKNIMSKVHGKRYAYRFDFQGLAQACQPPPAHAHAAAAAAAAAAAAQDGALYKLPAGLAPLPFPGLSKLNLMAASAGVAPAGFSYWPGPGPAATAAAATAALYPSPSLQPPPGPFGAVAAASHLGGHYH
# Method in brief: as §1
# ETV5 = ETV5 (Homo sapiens, UniProt P41161 1-510); conditions: protein: recombinant; tags: N-terminal GST; dsDNA, one strand shown
# Method in brief: as §1
# HSF1 = HSF1 (Homo sapiens, UniProt Q00613 1-529); conditions: protein: recombinant; tags: N-terminal GST; chain copies: 3; dsDNA, one strand shown
# Method in brief: as §1
# SPIC = molecular target: T8, SPIC (Homo sapiens, UniProt Q8N5J4 1-248); conditions: protein: recombinant; tags: N-terminal GST; dsDNA, one strand shown
# T8 sequence: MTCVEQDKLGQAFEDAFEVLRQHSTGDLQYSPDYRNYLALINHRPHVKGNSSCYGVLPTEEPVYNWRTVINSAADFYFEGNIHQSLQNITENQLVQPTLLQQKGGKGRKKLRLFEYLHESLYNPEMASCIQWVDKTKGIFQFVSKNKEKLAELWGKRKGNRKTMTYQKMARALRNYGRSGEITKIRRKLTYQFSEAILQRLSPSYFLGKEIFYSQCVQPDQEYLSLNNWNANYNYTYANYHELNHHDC
# Method in brief: as §1
# ELF4 = ELF4 (Homo sapiens, UniProt Q99607 1-663); conditions: protein: recombinant; tags: N-terminal GST; dsDNA, one strand shown
# Method in brief: as §1
# ELK4 = molecular target: T9, ELK4 (Homo sapiens, UniProt P28324-2 1-405); conditions: protein: recombinant; tags: N-terminal GST; dsDNA, one strand shown
# T9 sequence: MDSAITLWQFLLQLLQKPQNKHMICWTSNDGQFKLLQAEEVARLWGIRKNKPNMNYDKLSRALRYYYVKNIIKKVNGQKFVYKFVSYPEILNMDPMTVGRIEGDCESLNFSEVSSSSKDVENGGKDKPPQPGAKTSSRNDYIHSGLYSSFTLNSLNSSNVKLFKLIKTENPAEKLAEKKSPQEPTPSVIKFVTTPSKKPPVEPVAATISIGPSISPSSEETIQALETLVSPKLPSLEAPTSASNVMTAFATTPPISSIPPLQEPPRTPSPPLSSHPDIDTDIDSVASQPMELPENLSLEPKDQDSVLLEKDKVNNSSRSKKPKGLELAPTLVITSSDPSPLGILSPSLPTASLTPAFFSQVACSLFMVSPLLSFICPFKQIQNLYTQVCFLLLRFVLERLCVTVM
# Method in brief: as §1
# ETV2 = molecular target: T10, ETV2 (Homo sapiens, UniProt O00321 1-342); conditions: protein: recombinant; tags: N-terminal GST; dsDNA, one strand shown
# T10 sequence: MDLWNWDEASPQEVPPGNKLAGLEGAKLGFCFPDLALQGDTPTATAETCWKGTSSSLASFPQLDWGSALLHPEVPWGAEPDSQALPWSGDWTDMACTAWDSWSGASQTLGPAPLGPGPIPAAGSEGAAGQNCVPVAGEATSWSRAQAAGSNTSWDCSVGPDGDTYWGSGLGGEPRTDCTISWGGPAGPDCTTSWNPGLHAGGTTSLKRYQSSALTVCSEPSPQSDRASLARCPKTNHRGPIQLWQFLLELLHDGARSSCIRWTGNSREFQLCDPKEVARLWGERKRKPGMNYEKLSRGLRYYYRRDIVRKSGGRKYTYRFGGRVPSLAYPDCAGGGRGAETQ
# Method in brief: as §1
# ELF3 = molecular target: T11, ELF3 (Homo sapiens, UniProt P78545 1-371); conditions: protein: recombinant; tags: N-terminal GST; dsDNA, one strand shown
# T11 sequence: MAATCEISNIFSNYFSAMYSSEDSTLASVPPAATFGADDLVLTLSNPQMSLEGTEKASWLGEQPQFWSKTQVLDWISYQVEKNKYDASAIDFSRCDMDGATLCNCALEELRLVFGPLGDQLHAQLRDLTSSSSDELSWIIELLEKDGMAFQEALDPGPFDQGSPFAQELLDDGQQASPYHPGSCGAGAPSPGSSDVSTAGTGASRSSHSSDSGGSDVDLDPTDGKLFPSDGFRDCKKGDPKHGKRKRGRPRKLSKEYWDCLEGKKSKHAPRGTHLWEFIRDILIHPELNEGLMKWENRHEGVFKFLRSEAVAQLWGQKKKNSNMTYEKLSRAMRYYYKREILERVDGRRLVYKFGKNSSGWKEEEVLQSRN
# Method in brief: as §1
# CRX = CRX (Homo sapiens, UniProt O43186 1-299); conditions: protein: recombinant; tags: N-terminal GST; dsDNA, one strand shown
# Method in brief: as §1
# ETV1 = ETV1 (Homo sapiens, UniProt P50549 1-477); conditions: protein: recombinant; tags: N-terminal GST; dsDNA, one strand shown
# Method in brief: as §1
# Sequence of ELF4 (Q99607 whole entry): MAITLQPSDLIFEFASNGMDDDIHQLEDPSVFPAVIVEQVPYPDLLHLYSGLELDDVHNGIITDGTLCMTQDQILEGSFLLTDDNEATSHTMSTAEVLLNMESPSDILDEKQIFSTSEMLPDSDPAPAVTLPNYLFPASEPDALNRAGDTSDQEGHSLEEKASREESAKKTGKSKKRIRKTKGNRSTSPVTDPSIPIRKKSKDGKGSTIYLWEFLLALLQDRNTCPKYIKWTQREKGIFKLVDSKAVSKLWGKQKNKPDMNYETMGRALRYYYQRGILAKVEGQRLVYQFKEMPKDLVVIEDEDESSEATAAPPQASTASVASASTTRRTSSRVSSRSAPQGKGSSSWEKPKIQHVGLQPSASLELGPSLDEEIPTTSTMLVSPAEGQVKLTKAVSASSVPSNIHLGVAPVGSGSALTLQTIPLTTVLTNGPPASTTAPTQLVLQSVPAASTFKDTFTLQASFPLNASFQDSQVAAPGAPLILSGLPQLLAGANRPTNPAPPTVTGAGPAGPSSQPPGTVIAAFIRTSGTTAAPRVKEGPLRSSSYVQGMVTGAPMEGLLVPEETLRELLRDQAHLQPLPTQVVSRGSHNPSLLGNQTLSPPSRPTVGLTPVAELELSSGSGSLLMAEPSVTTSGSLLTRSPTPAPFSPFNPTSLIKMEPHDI
# Sequence of ETV5 (P41161 whole entry): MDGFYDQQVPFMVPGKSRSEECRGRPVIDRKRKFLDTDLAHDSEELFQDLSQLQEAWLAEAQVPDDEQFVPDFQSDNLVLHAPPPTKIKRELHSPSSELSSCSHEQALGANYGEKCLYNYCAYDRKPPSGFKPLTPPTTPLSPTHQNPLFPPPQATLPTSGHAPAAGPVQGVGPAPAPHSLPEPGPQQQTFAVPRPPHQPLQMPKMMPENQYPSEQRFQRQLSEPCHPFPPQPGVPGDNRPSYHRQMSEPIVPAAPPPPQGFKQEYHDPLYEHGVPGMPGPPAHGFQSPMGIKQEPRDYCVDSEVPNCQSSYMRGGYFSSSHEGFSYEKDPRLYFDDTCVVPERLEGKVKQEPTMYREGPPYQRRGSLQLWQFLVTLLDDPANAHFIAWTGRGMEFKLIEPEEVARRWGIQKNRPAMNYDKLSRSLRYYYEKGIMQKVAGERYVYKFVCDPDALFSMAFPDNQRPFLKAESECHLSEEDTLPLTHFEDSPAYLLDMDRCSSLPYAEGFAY
# Sequence of HSF1 (Q00613 whole entry): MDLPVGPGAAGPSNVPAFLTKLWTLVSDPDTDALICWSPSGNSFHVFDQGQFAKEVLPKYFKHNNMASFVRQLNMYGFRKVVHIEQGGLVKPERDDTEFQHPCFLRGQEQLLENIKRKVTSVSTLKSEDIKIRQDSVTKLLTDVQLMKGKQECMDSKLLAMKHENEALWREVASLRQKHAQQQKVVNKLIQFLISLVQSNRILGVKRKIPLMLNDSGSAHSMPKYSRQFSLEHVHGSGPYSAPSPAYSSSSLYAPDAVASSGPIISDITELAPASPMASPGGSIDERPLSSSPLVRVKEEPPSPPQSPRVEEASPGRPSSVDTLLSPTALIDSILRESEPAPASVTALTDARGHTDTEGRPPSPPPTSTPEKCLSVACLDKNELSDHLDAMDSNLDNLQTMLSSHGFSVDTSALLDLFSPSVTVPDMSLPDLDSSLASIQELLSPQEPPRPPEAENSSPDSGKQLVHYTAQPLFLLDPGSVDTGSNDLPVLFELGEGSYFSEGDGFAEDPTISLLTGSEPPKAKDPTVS
# Sequence of ETV1 (P50549 whole entry): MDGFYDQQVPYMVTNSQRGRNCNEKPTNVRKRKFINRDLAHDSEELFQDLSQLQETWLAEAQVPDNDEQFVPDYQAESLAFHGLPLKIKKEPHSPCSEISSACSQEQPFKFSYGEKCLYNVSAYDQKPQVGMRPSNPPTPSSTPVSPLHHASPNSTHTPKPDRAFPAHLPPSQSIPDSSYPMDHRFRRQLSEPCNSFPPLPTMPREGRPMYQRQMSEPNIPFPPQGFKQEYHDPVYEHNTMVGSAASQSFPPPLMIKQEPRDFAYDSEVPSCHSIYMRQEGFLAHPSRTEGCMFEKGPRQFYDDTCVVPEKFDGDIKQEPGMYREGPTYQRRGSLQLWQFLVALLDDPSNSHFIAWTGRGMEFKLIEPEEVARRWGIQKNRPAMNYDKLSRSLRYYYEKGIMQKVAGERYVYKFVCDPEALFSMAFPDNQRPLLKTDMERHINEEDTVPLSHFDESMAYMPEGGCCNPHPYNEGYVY
# Sequence of ELF1 (P32519 whole entry): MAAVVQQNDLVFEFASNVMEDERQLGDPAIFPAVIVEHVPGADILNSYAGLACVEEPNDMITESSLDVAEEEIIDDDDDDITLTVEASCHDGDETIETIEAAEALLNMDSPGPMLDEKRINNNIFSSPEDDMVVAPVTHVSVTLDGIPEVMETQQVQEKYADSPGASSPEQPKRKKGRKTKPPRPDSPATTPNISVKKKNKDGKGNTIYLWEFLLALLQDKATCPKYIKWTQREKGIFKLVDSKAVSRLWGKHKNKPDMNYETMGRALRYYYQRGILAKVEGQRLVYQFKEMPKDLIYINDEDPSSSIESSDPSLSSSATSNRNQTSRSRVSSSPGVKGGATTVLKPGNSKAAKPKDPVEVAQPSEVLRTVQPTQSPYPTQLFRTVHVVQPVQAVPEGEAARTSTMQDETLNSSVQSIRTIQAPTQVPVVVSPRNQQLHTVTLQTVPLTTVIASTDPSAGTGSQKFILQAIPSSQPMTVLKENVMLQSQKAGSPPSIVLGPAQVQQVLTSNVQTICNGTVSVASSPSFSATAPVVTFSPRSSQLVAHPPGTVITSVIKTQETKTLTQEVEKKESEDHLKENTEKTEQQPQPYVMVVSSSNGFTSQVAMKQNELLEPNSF
# Sequence of SPIB (Q01892 whole entry): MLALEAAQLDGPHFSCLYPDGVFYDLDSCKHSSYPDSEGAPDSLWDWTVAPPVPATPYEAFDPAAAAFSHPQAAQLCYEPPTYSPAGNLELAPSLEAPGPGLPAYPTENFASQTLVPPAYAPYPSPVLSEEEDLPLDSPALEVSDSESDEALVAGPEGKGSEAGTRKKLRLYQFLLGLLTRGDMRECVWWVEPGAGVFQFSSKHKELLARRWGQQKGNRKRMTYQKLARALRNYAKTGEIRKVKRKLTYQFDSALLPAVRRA
# Sequence of CRX (O43186 whole entry): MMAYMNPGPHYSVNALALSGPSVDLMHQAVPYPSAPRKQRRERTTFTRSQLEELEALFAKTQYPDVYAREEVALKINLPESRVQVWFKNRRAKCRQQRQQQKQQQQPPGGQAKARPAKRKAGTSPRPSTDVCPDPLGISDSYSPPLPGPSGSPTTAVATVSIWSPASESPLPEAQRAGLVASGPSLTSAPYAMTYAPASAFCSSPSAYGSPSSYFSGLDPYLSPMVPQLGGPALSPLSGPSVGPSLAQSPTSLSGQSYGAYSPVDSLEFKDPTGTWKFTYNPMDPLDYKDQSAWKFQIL
sequence,measurement,setting,value
TATCTT,binding signal,FLI1,"1.46 fold enrichment (6-mer frequency, TF over GST control)"
same,binding signal,ELK1,"1.31 fold enrichment (6-mer frequency, TF over GST control)"
same,binding signal,GABPA,"1.38 fold enrichment (6-mer frequency, TF over GST control)"
same,binding signal,ERG,"1.26 fold enrichment (6-mer frequency, TF over GST control)"
same,binding signal,ELF1,"1.36 fold enrichment (6-mer frequency, TF over GST control)"
same,binding signal,EHF,"1.3 fold enrichment (6-mer frequency, TF over GST control)"
same,binding signal,SPI1,"1.3 fold enrichment (6-mer frequency, TF over GST control)"
same,binding signal,SPIB,"1.28 fold enrichment (6-mer frequency, TF over GST control)"
same,binding signal,ELK3,"1.24 fold enrichment (6-mer frequency, TF over GST control)"
same,binding signal,FEV,"1.33 fold enrichment (6-mer frequency, TF over GST control)"
same,binding signal,ETV5,"1.22 fold enrichment (6-mer frequency, TF over GST control)"
same,binding signal,HSF1,"1.48 fold enrichment (6-mer frequency, TF over GST control)"
same,binding signal,SPIC,"1.27 fold enrichment (6-mer frequency, TF over GST control)"
same,binding signal,ELF4,"1.24 fold enrichment (6-mer frequency, TF over GST control)"
same,binding signal,ELK4,"1.38 fold enrichment (6-mer frequency, TF over GST control)"
same,binding signal,ETV2,"1.53 fold enrichment (6-mer frequency, TF over GST control)"
same,binding signal,ELF3,"1.34 fold enrichment (6-mer frequency, TF over GST control)"
same,binding signal,CRX,"1.91 fold enrichment (6-mer frequency, TF over GST control)"
same,binding signal,ETV1,"1.22 fold enrichment (6-mer frequency, TF over GST control)"

# Source: publication PMC7862700, “An all-to-all approach to the identification of sequence-specific readers for epigenetic DNA modifications on cytosine”
